Here are results for 14 molecules from PMC12136788.

The full ranking holds about 24,000 sequences; the median of “enrichment r” is about 0.99, and the highest 2% start at about 3.7. For the sample, the highest values were picked, then their nearest neighbours and some sequences at random.

T1: UNK ZnF1-3 (human, UniProt Q9C0B0 31-174)
T1 sequence: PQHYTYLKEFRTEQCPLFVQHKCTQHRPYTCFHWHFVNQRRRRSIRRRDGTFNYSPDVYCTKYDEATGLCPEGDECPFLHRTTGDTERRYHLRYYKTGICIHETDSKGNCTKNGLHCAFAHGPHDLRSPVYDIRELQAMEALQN

B1: chr14:57575763:57575764:+_ENSMUSG00000021945_ENSMUST00000022511|mus_hu|FALSE|FALSE (ssRNA)
RNA: GGGAGUUCUACAGUCCGACGAUCCACUGUUUUCAGGCCAAAAUACUUAGUGUUAAAGUAGAACAGUGUAUUCAGAAGAGCUACUGGAGAGUGUGAUCCUAGUUGUUUUAUCCUCCAGAGAUAGUCUUCUUCAACUCGAGAGAACAACAGAGGAUUGAGCAUCA
B2: chr1:183495733:183495734:+_ENSG00000116698_ENST00000515829|hu_hu|FALSE|FALSE (ssRNA)
RNA: GGGAGUUCUACAGUCCGACGAUCGGAAGACUUCACACGGCAUGGUAAAUCUACAUUAAAUACUGUACACAGUUCUUGUAAUAACUGAGUAUAGAAGCCACUAGCUGCCUCUAGGAACAGAGAAAGGUUUGCCUGAACUUCACUCAACAGAGGAUUGAGCAUCA
B3: chr12:58340223:58340224:+_ENSMUSG00000079104_ENSMUST00000139049|mus_mus|motif|central (ssRNA)
RNA: GGGAGUUCUACAGUCCGACGAUCCUGUAUUUUGGAGCAGUGUUUCAUCUUGUCUUCCUGAGGUAUGGUAUUGGUAACGGCGGCUGCUUCAAAGCAUGCAUUGUUGAUGCGAGAAAUGGCAGGGCCAGAGAAGAUUCCAUGCGUCAACAGAGGAUUGAGCAUCA
B4: chr12:39763582:39763583:-_ENSG00000139116_ENST00000544797|hu_mus|hu_hu_hu_mus_False|18_58 (ssRNA)
RNA: GGGAGUUCUACAGUCCGACGAUCCUCUAGGAACUGGGCAUUCACUUUGAAUUCAGGAGGGGGCAGCCCGUUUUUAAUUGCUAUGUGCUUUUUCUCAUCAAUACUCUUGAACAGGUGUUUAACAGCUCGAGAGAUGAUGCCCUGCAACAGAGGAUUGAGCAUCA
B5: chr2:74756847:74756848:-_ENSG00000115307_ENST00000377526|hu_hu|FALSE|FALSE (ssRNA)
RNA: GGGAGUUCUACAGUCCGACGAUCGCCGCCAUUUUCGCGCCCGGCCGCAGGGGCUCUUGGGAAGGCGGAGUCUUUGGGCAUCCGCCCGGGGUGAGGGGACCCGAAGUCCUGAGGCGCGCCGGAAGGGCUAGCGGUCCCAGCAUACAACAGAGGAUUGAGCAUCA
B6: 138058580_138059465_3786_CDS_ENSMUSG00000041642_ENSMUST00000075164|mouse|control|control (ssRNA)
RNA: GGGAGUUCUACAGUCCGACGAUCGGAGGCCAGGGACUUGGUGAUGUUCUUGGUAGAGCUGUCCAAUGGGGGUCCUAGGCACUCCGCAGACACGGCCUUCAUCUGUGCGGAUAGCUUGGGCUCACCCUUGAACUUGAAGUCAUCCAACAGAGGAUUGAGCAUCA
B7: chr8:104447970:104447971:+_ENSG00000164934_ENST00000297579|hu_hu|hu_hu_hu_mus_False|78_98 (ssRNA)
RNA: GGGAGUUCUACAGUCCGACGAUCAUACACUUCCCUGCUUCGACUUUUGUCCACAGGAAAGAUUCGAAUAGACUUAUCAAAGCUGGCAGACACAAAUUCCUUCCCAGUGGGAGAGUAGUCCACAUCAAGUACUGCAGACACGUGCAACAGAGGAUUGAGCAUCA
B8: chr15:78454051:78454052:+_ENSG00000166411_ENST00000558554|hu_mus|FALSE|FALSE (ssRNA)
RNA: GGGAGUUCUACAGUCCGACGAUCAUGCUCAAUUCCACUGUAUUCUCCUUCCGUGUUCUCUCGGAUGGUGACGAUAUUUACAUCCGUGUAAGGGGUUUUAUAACCUUCAAUUGAGACACAUGGCCGGACAUUGGCAUAAAGGUCCAACAGAGGAUUGAGCAUCA
B9: chr11:93987321:93987322:+_ENSMUSG00000020859_ENSMUST00000103168|mus_mus|motif|central (ssRNA)
RNA: GGGAGUUCUACAGUCCGACGAUCUACAAAGUUACAUUCCGAACCCCAGGGAUUCCAUAAUAGAAAUAAAUACUGAAAUAACGGCAUUGCUAAAUGAGCUUUUUACGCAUAGAAAUGAAGCCGUGGCCUCUAAAGACAGCAAAUCAACAGAGGAUUGAGCAUCA
B10: chr10:122431106:122431107:-_ENSMUSG00000034602_ENSMUST00000073792|mus_mus|FALSE|FALSE (ssRNA)
RNA: GGGAGUUCUACAGUCCGACGAUCAAUAUUUUCAAAAUGUUGCCACUCUUACUAUUUUGAUACUUUAUCAGUGAUAGUCCUAUUCUUUAAUUCACAAGUGAGUAUAUCAAAAUAUAAAAAAUACACGGCUUGAGUCAUUUUUUUCAACAGAGGAUUGAGCAUCA
B11: chr14:73742652:73742653:-_ENSG00000133961_ENST00000557597|hu_hu|motif|central (ssRNA)
RNA: GGGAGUUCUACAGUCCGACGAUCCCCCUUUACCUUUGGCAAGAUUACUUACAACUCAUACAACUUCUUAAUAUCUGAGAACGGUUUAAAAUAUUCUAAAUGCAUAAAAAUAAAGAUUUUGGCUUUUGAUAUAUAUAAUAUUUACAACAGAGGAUUGAGCAUCA
B12: chr6:135286264:135286265:-_ENSG00000112339_ENST00000367826|hu_hu|FALSE|FALSE (ssRNA)
RNA: GGGAGUUCUACAGUCCGACGAUCUUUGCCAGUUGGCAACUUAGAAUUUUUGCAGAGGUGAUUAUUAAUACUUCUUUGCAGCUAAUUUUAGCUUUAAUUUUUCUCUCUCAUCUAAAAACAUAUCAAUUGCACAUUGUUCCUUUGCAACAGAGGAUUGAGCAUCA
B13: chr17:65740002:65740003:+_ENSG00000130935_ENST00000581375|hu_hu|hu_hu_hu_mus_False|68_98 (ssRNA)
RNA: GGGAGUUCUACAGUCCGACGAUCAACAAAUCUUUCUCUGGAUGAAGAACAGGAAGAUUCAUAUUAACUUUAUAAAAUAUCCAUCAAGUUAGGUGUGGUGGCCACACCUUUACUCCCAGCACUUUGGGAGGUGGAUCUCUGAGUCAACAGAGGAUUGAGCAUCA
B14: chr14:73742652:73742653:-_ENSG00000133961_ENST00000557597|hu_mus|FALSE|FALSE (ssRNA)
RNA: GGGAGUUCUACAGUCCGACGAUCCUAACCCGCUCACUUUUGGCAAGAUUACUUACAACUCAUACUUUUUAAUAUUGAGAACUAUUUAAAAUAUUCUAGGUGCAUAAAAAUAAAGAUUUUGGCUUUUUGAUAUAUAUAUAUAUACAACAGAGGAUUGAGCAUCA

The target in the assay is T1, UNK ZnF1-3. The assay can be described thus: nsRBNS (natural sequence RNA bind-n-seq); RBNS binding buffer (assumed for nsRBNS): 25 mM Tris pH 7.5, 150 mM KCl, 3 mM MgCl2, 0.01% Triton X-100, 500 ug/ml BSA, 20 U/ml SUPERase-In, 4 C; UNK is unkempt and MSI1 is Musashi-1; names of the RNAs are library labels; protein concentration not given here; high values mean tight binding.
For the molecule B1, the binding signal is 1.1 enrichment R. The result for B2 reads 1.13 enrichment R. Under B3 stands 0.938 enrichment R. Under B4 stands 1.58 enrichment R. B5: the binding signal came out at 0.69 enrichment R. The molecule B6 gave a binding signal of 0.543 enrichment R. The result for B7 reads 0.994 enrichment R. Under B8 stands 0.781 enrichment R. Under B9 stands 1.35 enrichment R; under B10, 0.965 enrichment R. B11 showed a binding signal of 3.97 enrichment R. The result for B12 reads 0.804 enrichment R; that for B13, 1.02 enrichment R; that for B14, 6.08 enrichment R.
